In PubChem BioAssay AID1159580 (chemical genetic matrix, 2015):
In all, about 5,500 compounds went through this assay and about 2,000 (36%) were called active. Another 18% or so got no clear call; they are omitted. Cut-off read from the data, not from the text of the source: active = normalized growth mostly below about 0.91 (no sharp cut-off); inconclusive = no clear call, values can overlap the other calls; inactive = mostly above about 0.92. The list shows a part of the results.

Test: chemical genetic growth profiling, strain panel (AID 1159580);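 note: tested at 20 µM; growth read once vehicle control cultures reached saturation at 30 °C; 1 = growth at the plate median or of vehicle wells; lower values mean less growth of the strain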
Conditions: growth OD

Measured: normalized growth

COC1=CC(C)[C@@H]2C[C@H]3OC(=O)C[C@H]4C(C)=C(OC)C(=O)C([C@@]34C)[C@@]2(C)C1=O (some centres undefined)
inactive: S. cerevisiae deletion strains, locus YKL009W, strain mrt4, active compounds read low 1.01 | S. cerevisiae deletion strains, locus YKL068W, active compounds read low 1 | S. cerevisiae deletion strains, locus YKL085W, strain MDH1 (second series), active compounds read low 1 | S. cerevisiae deletion strains, locus YKL085W, strain MDH1, active compounds read low 1 | S. cerevisiae deletion strains, locus YKL160W, strain elf1, active compounds read low 1 | S. cerevisiae deletion strains, locus YKL190W, strain CNB1, active compounds read low 1.01 | S. cerevisiae deletion strains, locus YKR001C, strain vps1, active compounds read low 0.986 | S. cerevisiae deletion strains, locus YKR026C, strain gcn3, active compounds read low 0.96 | S. cerevisiae deletion strains, locus YKR091W, strain srl3, active compounds read low 0.967 | S. cerevisiae deletion strains, locus YLL001W, strain dnm1, active compounds read low 0.969 | S. cerevisiae deletion strains, locus YLL026W, active compounds read low 0.985 | S. cerevisiae deletion strains, locus YLL041C, strain sdh2, active compounds read low 0.983 | S. cerevisiae deletion strains, locus YLR027C, strain aat2, active compounds read low 0.992 | S. cerevisiae deletion strains, locus YLR039C, strain RIC1, active compounds read low 1.06 | S. cerevisiae deletion strains, locus YLR058C, strain SHM2, active compounds read low 1.02 | S. cerevisiae deletion strains, locus YLR102C, strain apc9, active compounds read low 1.02 | S. cerevisiae deletion strains, locus YLR113W, strain HOG1, active compounds read low 1.03 | S. cerevisiae deletion strains, locus YLR221C, strain rsa3, active compounds read low 1.01 | S. cerevisiae deletion strains, locus YLR258W, strain gsy2, active compounds read low 0.968 | S. cerevisiae deletion strains, locus YLR262C, strain YPT6 (second series), active compounds read low 0.991 | S. cerevisiae deletion strains, locus YLR262C, strain YPT6, active compounds read low 1.16 | S. cerevisiae deletion strains, locus YLR268W, strain sec22, active compounds read low 1.04 | S. cerevisiae deletion strains, locus YLR320W, strain mms22, active compounds read low 0.975 | S. cerevisiae deletion strains, locus YLR330W, strain CHS5, active compounds read low 1.01 | S. cerevisiae deletion strains, locus YLR342W, strain FKS1 (second series), active compounds read low 1.01 | S. cerevisiae deletion strains, locus YLR342W, strain FKS1, active compounds read low 0.976 | S. cerevisiae deletion strains, locus YLR357W, strain rsc2, active compounds read low 0.942 | S. cerevisiae deletion strains, locus YLR370C, strain arc18, active compounds read low 0.978 | S. cerevisiae deletion strains, locus YLR371W, strain rom2, active compounds read low 1.02 | S. cerevisiae deletion strains, locus YLR384C, strain iki3, active compounds read low 0.967 | S. cerevisiae deletion strains, locus YLR418C, strain cdc73, active compounds read low 1 | S. cerevisiae deletion strains, locus YML016C, strain PPZ1, active compounds read low 1.01 | S. cerevisiae deletion strains, locus YML032C, strain rad52, active compounds read low 1.01 | S. cerevisiae deletion strains, locus YML120C, strain ndi1, active compounds read low 0.99 | S. cerevisiae deletion strains, locus YML124C, strain tub3, active compounds read low 1.01 | S. cerevisiae deletion strains, locus YMR058W, strain fet3, active compounds read low 0.976 | S. cerevisiae deletion strains, locus YMR078C, strain ctf18, active compounds read low 1.03 | S. cerevisiae deletion strains, locus YMR125W, strain sto1, active compounds read low 0.975 | S. cerevisiae deletion strains, locus YMR129W, active compounds read low 0.987 | S. cerevisiae deletion strains, locus YMR205C, strain PFK2, active compounds read low 0.946 | S. cerevisiae deletion strains, locus YMR223W, strain ubp8, active compounds read low 1.01 | S. cerevisiae deletion strains, locus YMR231W, strain pep5, active compounds read low 0.973 | S. cerevisiae deletion strains, locus YMR263W, strain SAP30, active compounds read low 1.02 | S. cerevisiae deletion strains, locus YMR307W, strain GAS1, active compounds read low 1.17 | S. cerevisiae deletion strains, locus YNL067W, strain RPL9B, active compounds read low 1.03 | S. cerevisiae deletion strains, locus YNL071W, strain lat1, active compounds read low 0.987 | S. cerevisiae deletion strains, locus YNL153C, strain GIM3, active compounds read low 1.02 | S. cerevisiae deletion strains, locus YNL183C, strain NPR1, active compounds read low 0.988 | S. cerevisiae deletion strains, locus YNL209W, strain ssb2, active compounds read low 1 | S. cerevisiae deletion strains, locus YNL233W, strain BNI4, active compounds read low 1.03 | S. cerevisiae deletion strains, locus YNL248C, strain rpa49, active compounds read low 1.01 | S. cerevisiae deletion strains, locus YNL250W, strain rad50, active compounds read low 1.03 | S. cerevisiae deletion strains, locus YNL271C, strain bni1, active compounds read low 1.01 | S. cerevisiae deletion strains, locus YNL298W, strain CLA4, active compounds read low 1.02 | S. cerevisiae deletion strains, locus YNL307C, strain MCK1, active compounds read low 1.01 | S. cerevisiae deletion strains, locus YNL322C, strain KRE1 (second series), active compounds read low 0.988 | S. cerevisiae deletion strains, locus YNL322C, strain KRE1, active compounds read low 1 | S. cerevisiae deletion strains, locus YNR049C, strain mso1, active compounds read low 0.973 | S. cerevisiae deletion strains, locus YNR052C, strain pop2, active compounds read low 1.01 | S. cerevisiae deletion strains, locus YOL006C, strain TOP1, active compounds read low 1.08 | S. cerevisiae deletion strains, locus YOL012C, strain htz1 2.07 | S. cerevisiae deletion strains, locus YOL147C, strain pex11, active compounds read low 1 | S. cerevisiae deletion strains, locus YOR001W, strain rrp6, active compounds read low 0.993 | S. cerevisiae deletion strains, locus YOR061W, strain CKA2, active compounds read low 1.01 | S. cerevisiae deletion strains, locus YOR069W, strain VPS5, active compounds read low 1.01 | S. cerevisiae deletion strains, locus YOR070C, strain gyp1, active compounds read low 0.987 | S. cerevisiae deletion strains, locus YOR080W, strain dia2, active compounds read low 0.977 | S. cerevisiae deletion strains, locus YOR083W, strain WHI5, active compounds read low 1.01 | S. cerevisiae deletion strains, locus YOR106W, strain vam3, active compounds read low 0.992 | S. cerevisiae deletion strains, locus YOR136W, strain idh2, active compounds read low 1.01 | S. cerevisiae deletion strains, locus YOR144C, strain elg1, active compounds read low 1.01 | S. cerevisiae deletion strains, locus YOR184W, strain ser1, active compounds read low 1.02 | S. cerevisiae deletion strains, locus YOR231W, strain MKK1, active compounds read low 1.04 | S. cerevisiae deletion strains, locus YOR265W, strain rbl2, active compounds read low 0.982 | S. cerevisiae deletion strains, locus YOR270C, strain vph1, active compounds read low 0.975 | S. cerevisiae deletion strains, locus YOR290C, strain snf2, active compounds read low 0.903 | S. cerevisiae deletion strains, locus YOR316C, strain cot1, active compounds read low 1.01 | S. cerevisiae deletion strains, locus YPL051W, strain arl3, active compounds read low 1 | S. cerevisiae deletion strains, locus YPL078C, strain atp4, active compounds read low 0.996 | S. cerevisiae deletion strains, locus YPL106C, strain sse1, active compounds read low 0.978 | S. cerevisiae deletion strains, locus YPL240C, strain hsp82, active compounds read low 0.987 | S. cerevisiae deletion strains, locus YPL241C, strain CIN2, active compounds read low 1.01 | S. cerevisiae deletion strains, locus YPL256C, strain CLN2, active compounds read low 1.01 | S. cerevisiae deletion strains, locus YPR119W, strain clb2, active compounds read low 1.01 | S. cerevisiae deletion strains, locus YPR141C, strain kar3, active compounds read low 1.01 | S. cerevisiae deletion strains, locus YPR163C, strain tif3, active compounds read low 1.01 | S. cerevisiae deletion strains, locus YPR167C, strain met16, active compounds read low 1 | S. cerevisiae deletion strains, strain wtn01, active compounds read low 1.01 | S. cerevisiae strains, strain wild type, active compounds read low 1.01
